Here are results for 90 molecules from PubChem BioAssay AID463173 (ICCB-Longwood Screening Facility, Harvard Medical School, 2010).

Each structure is given as a SMILES string. About 4,300 (8.3%) of roughly 52,000 compounds were called active. This is one part of a sample in which actives are shown more often than they occur. No stated cut-off is given here; in the data, active means survival mostly below about 52% (no sharp cut-off); inactive means mostly above about 56%.

The assay deals with DeltatarO mutant. Description: growth inhibition of S. aureus wild type versus tarO mutant, primary screen, teichoic acid synthesis inhibitors, RN4220, OD600 (AID 463173). The settings on record: OD600, 18 h, hits give low values, screened at 18.75 µg/mL (by protocol).
On to `O=C(Nc1cnn(C23CC4CC(CC(C4)C2)C3)c1)c1cc(-c2ccccc2)on1`, for which the survival was 101% (inactive).

With `COc1ccc(OC)c(NC(=O)CSc2nc3ccccc3nc2N2CCCCC2)c1`, the survival is 5% (active). Consider `CCc1ccc(-n2c(=O)c3c4c(sc3n(CC(=O)c3ccc(F)cc3)c2=O)CCC4)cc1`, for which the survival was 81% (inactive).

As to `CCCC(O)c1nc2ccccc2n1Cc1ccccc1OC` (stereo not given), the survival is 105% (inactive).

As to `CCc1ccc2oc(C(=O)N(Cc3cccc(Cl)c3)Cc3ccco3)c(C)c2c1`, the survival was 53% (inactive).

For the molecule `COc1ccc(OCCn2c(C)nc3cc(C)c(C)cc32)cc1`, the survival is 57% (inactive). To `COc1ccc(CNC(=O)c2ccc3c(c2)N(Cc2cccc(Cl)c2)C(=O)c2ccccc2S3)c(OC)c1` belongs 83% (inactive). As for `Cc1ccc(-n2c(C)cc(/C=C(\C#N)C(=O)Nc3ccc(C)c(C)c3)c2C)cc1`, the figure is 48% (inactive). As for `CCOc1ccc(/C=C/c2nc(C#N)c(NC3CCCCC3)o2)cc1`, the figure is 65% (inactive). In the case of `COCCCNC(=O)c1ccc2c(c1)nc(C)n2-c1cccc(C)c1`, the survival was 69% (inactive). Turning to `CCN(CC)N=Nc1ccc(S(=O)(=O)N2CCSC2C(=O)O)cc1` (stereo not given), the survival is 103% (inactive). For the molecule `Cc1ccc(-n2ncc3c(NC(C)c4ccccc4)ncnc32)cc1` (stereo not given), the survival was 94% (inactive). To `CSc1ncc(C(=O)Nc2ccccc2C(F)(F)F)c(-c2ccccc2)n1` belongs 117% (inactive); to `CCn1c(C(=O)Nc2cc(C)cc(C)c2)cc2sc(Cl)cc21`, 109% (inactive); to `CCCSCCCNC(=O)CN1C(=O)COc2ccc(S(=O)(=O)N3CCCCCC3)cc21`, 62% (active). Regarding `CCC1=Nc2cc(C(=O)N3CCC(C)CC3)ccc2Sc2ccc(C)cc21`, the survival was -4% (active).

With `CCOc1ccc(CNC(=O)c2ccc3c(Cl)c4c(nc3c2)CCCC4)cc1`, the survival is 75% (inactive). Consider `COc1ccc(C(=O)Nc2ccccc2C(=O)OCc2cc(=O)n3c4c(sc3n2)CCCC4)cc1`, for which the survival is 72% (inactive). As for `Cc1ccc(NCc2cc3cc4c(cc3n(CC(=O)Nc3ccc(F)cc3F)c2=O)OCCO4)cc1`, the figure is 70% (inactive).

As for `Cc1c(C(=O)Nc2cccc(Cl)c2)oc2ccc(S(=O)(=O)N(C)C3CCCCC3)cc12`, the survival is 71% (inactive).

As to `Cc1cc(C)c(NS(=O)(=O)c2ccc3c(c2)NC(=O)CCS3)c(C)c1`, the survival is 76% (inactive). To `CCc1nn(CC(=O)NCc2ccccc2)c(=O)c2cccn12` belongs 69% (inactive). As for `O=C(CSc1n[nH]c(-c2ccc(F)cc2)n1)N1CCN(c2ccc(F)cc2)CC1`, the figure is -5% (active). As for `COc1cccc(C(=O)Nc2nnc(S(=O)(=O)N3CCCc4ccccc43)s2)c1`, the figure is 18% (active); as for `Cc1cccc(-c2nc(SCC(=O)Nc3ccc4c(c3)OCCO4)c(-c3ccccc3)[nH]2)c1`, 58% (inactive). Regarding `Cc1ccc2nc(COc3ccccc3NC(=O)c3ccccc3F)cc(=O)n2c1`, the survival was 85% (inactive).

Take `CC1CCC(Nc2ncnc3onc(-c4ccc(F)cc4)c23)CC1` (stereo not given): the survival is 82% (inactive). To `Cc1cccc(C)c1-n1ncc(C(=O)N2CCN(c3ncccn3)CC2)c1C1CCN(C(=O)OC(C)(C)C)CC1` belongs 95% (inactive); to `COc1ccc(OC)c(NC(=O)Cn2c(=O)n(Cc3nc(C)no3)c(=O)c3ccccc32)c1`, 90% (inactive); to `CCOc1cccc(NC(=O)c2ccc(F)c(S(=O)(=O)N(CC)c3cccc(C)c3)c2)c1`, 86% (inactive). As for `Cc1cc(=O)c2cc(Br)ccc2[nH]1`, the survival was 71% (inactive). As for `Cc1ccc(-c2nnc(Nc3ccccc3O)c3ccccc23)cc1`, the figure is 49% (active); as for `CCc1ccc(C(=O)COC(=O)C(NC(=O)C2CCC(C)CC2)C(C)C)cc1` (stereo not given), 72% (inactive); as for `O=c1oc2ccccc2cc1-c1cn2cc(Cc3ccc(Br)cc3)sc2n1`, 66% (inactive). To `CCN(CCCNC(=O)c1cc2cc3ccc(C)cc3nc2s1)c1ccccc1` belongs 126% (inactive). To `CCN(CC)c1cc(C)c2cc(NC(=O)c3cc(OC)cc(OC)c3)ccc2n1` belongs 59% (inactive).

Turning to `CC1CCN(c2nc3ccc(C(=O)NC(C)C)cc3s2)CC1`, the survival is 74% (inactive). As for `CCOC(=O)c1c(NC(=O)c2cc(CC(C)C)on2)sc(C(C)=O)c1C`, the figure is 54% (active). As for `Cc1ccc(NC(=O)C2CCCN2S(=O)(=O)c2ccc3nc(-c4ccccc4)[nH]c3c2)cc1C` (stereo not given), the figure is 92% (inactive). As to `O=C(CCC(=O)N1CC2CCCN2c2ccccc21)NCc1cccc(Cl)c1` (stereo not given), the survival was 37% (active).

Regarding `CCn1ccc2c(OCC(=O)Nc3ccc(OC)cc3OC)cccc2c1=O`, the survival is 20% (active). As for `O=C(c1cc(=O)c2cc(Cl)ccc2o1)N(Cc1ccccc1)C1CCS(=O)(=O)C1` (stereo not given), the figure is 51% (inactive); as for `O=c1oc2ccc3ccccc3c2cc1-c1nnc(Nc2cccc(C(F)(F)F)c2)s1`, 81% (inactive).

In the case of `COc1cccc(C(c2c(O)cc(C)n(Cc3ccco3)c2=O)N2CCC(C)CC2)c1` (stereo not given), the survival is 74% (inactive).

For the molecule `Cc1nn(C)c(C)c1S(=O)(=O)N(CC(=O)N1CCN(c2ccccc2)CC1)c1ccc(C(C)C)cc1`, the survival was 79% (inactive). Take `CCOC(=O)c1nc(Nc2ccccc2OC)c2ccccc2n1`: the survival was 44% (active). To `Cc1ccc2oc(=O)n(CCNC(=O)Nc3ccccc3C)c2c1` belongs 109% (inactive). To `O=C(NCCCN1CCN(c2ccccc2)CC1)c1cc2c(s1)-c1ccccc1OC2` belongs 53% (inactive); to `CCc1ccc(NC(=O)C2CCCN(S(=O)(=O)c3c(C)noc3/C=C/N(C)C)C2)cc1` (stereo not given), 42% (active); to `COc1cc2c(cc1OC)C(COc1cc(C)cc(C)c1)N(C(=O)c1ccc(S(=O)(=O)N3CCCC3)cc1)CC2` (stereo not given), 73% (inactive). As for `Cc1cc2c(cc1C)-n1c(-c3ccccc3)c3c(=O)n(C)c(=O)n(C)c3c1C(c1ccco1)N2` (stereo not given), the figure is 80% (inactive); as for `Cc1cccc(NC(=O)c2c(NC(=O)c3ccco3)sc3c2CCC(C(C)(C)C)C3)c1` (stereo not given), 85% (inactive); as for `COC(=O)c1ccccc1NC(=O)CSc1cc(-c2ccccc2)nc(C)n1`, 71% (inactive). As to `O=C(CSc1nc2ccccc2o1)Nc1ccc(S(=O)(=O)NC2CCCC2)cc1`, the survival was 66% (inactive). For the molecule `O=C(COc1ccccc1-c1nc(-c2ccccc2)no1)Nc1cccc([N+](=O)[O-])c1`, the survival is 34% (active). Consider `CC1CCN(C(=O)c2c(NC(=O)c3ccccc3F)sc3c2CCC(C(C)(C)C)C3)CC1` (stereo not given), for which the survival is -4% (active). As for `CCOc1ccc(S(=O)(=O)N(CC(=O)Nc2ccc(OC)c(Cl)c2)c2ccccc2)cc1`, the figure is 75% (inactive); as for `CC(C)C1C(=O)Nc2ccc(S(=O)(=O)NCCc3ccc(Cl)cc3)cc21` (stereo not given), 77% (inactive). As for `O=C(Nc1cccc(C(=O)OCc2cc(=O)n3nc(C4CC4)sc3n2)c1)c1ccc(F)cc1`, the survival was 70% (inactive). As for `CCc1ccc(Cn2c(CNS(=O)(=O)c3ccc(F)c(Cl)c3)nc3cccnc32)cc1`, the figure is 20% (active). To `Cc1cccc(N2CCN(C(=O)c3cccn4c(=O)c5cc(Cl)ccc5nc34)CC2C)c1` (stereo not given) belongs 66% (inactive); to `Cc1ccc(CSc2n[nH]c(-c3ccccc3O)n2)cc1`, 62% (inactive).

On to `COC(=O)C1CCN(S(=O)(=O)c2cc3c4c(c2)C(C)C(=O)N4CCC3)CC1` (stereo not given), for which the survival was 99% (inactive). To `O=C(c1ccc(Cl)cc1)N1CCN(CCc2ccncc2)CC1` belongs 103% (inactive); to `COc1ccc(-c2noc(CCC(=O)Nc3cccc(C)c3C)n2)cc1OC`, 69% (inactive). As for `Cc1ccc(NC(=O)C2CCN(c3ncccn3)CC2)cc1F`, the figure is 53% (active).

For the molecule `CCOc1ccc(NC(=O)c2oc3ccccc3c2NC(=O)Cc2cccs2)cc1`, the survival was 82% (inactive). To `CCOc1c(Br)cc(C2CC(=O)Nc3cc4c(cc32)OCO4)cc1OC` (stereo not given) belongs 127% (inactive). As for `Cn1c(=O)c2c(ncn2CC(=O)Nc2cccc(C(F)(F)F)c2)n(C)c1=O`, the figure is 71% (inactive); as for `N#CC1=C(N)SC(N)=C(C#N)C1CCC1CCCCC1`, 2% (active). As for `CCc1ccc(OCC(=O)Nc2ccc(Cl)c(-c3nc4ncccc4o3)c2)cc1`, the figure is 47% (inactive); as for `CC(CNC(=O)CCc1cn(Cc2ccccc2Cl)c2ccccc12)c1ccccc1` (stereo not given), 66% (inactive); as for `Clc1ccccc1Cc1cn2cc(-c3ccccc3)nc2s1`, 63% (inactive). Regarding `COc1ccccc1NC(=O)C1=C(C)Nc2c(C(=O)Nc3cccc(C)c3)cnn2C1c1ccccc1C` (stereo not given), the survival was 89% (inactive). To `CCOc1ccc(/C=C(\C#N)c2nc(-c3cc4ccccc4oc3=O)cs2)c(OCC)c1` belongs 81% (inactive); to `COc1ccc(N2CCN(C(=O)Nc3cn(CC(C)C)c(=O)c4ccccc34)CC2)cc1`, 83% (inactive). As for `Cc1ccc(NC(=O)CSc2ncc3c(n2)-c2ccc(Cl)cc2N(C)S3(=O)=O)cc1F`, the survival is 69% (inactive). For `CCN(CC)c1ccc(NC(=O)C(Cc2ccccc2)NS(=O)(=O)c2ccc(Br)s2)c(C)c1` (stereo not given), the survival is 117% (inactive).

For `COc1ccc(OCc2nc3ccccc3n2Cc2ccc(C(C)(C)C)cc2)cc1`, the survival is -9% (active). As for `CCCOc1ccc(C(=O)Nc2sc3c(c2C(=O)OCC)CCCCC3)cc1`, the figure is 24% (active); as for `COc1ccccc1N1CCN(C(=O)c2cn(C)c3ccc(S(=O)(=O)N(C)C4CCCCC4)cc3c2=O)CC1`, 83% (inactive); as for `CCC(C(=O)NCc1ccco1)n1nc(C)c2c(C)n(-c3ccc(C)cc3)nc2c1=O` (stereo not given), 73% (inactive).

On to `N#Cc1cc(-c2ccc(Cl)cc2)no1`, for which the survival was 97% (inactive). As for `COc1ccc2c(CNCc3cccs3)c(C(=O)O)n(Cc3cccc(F)c3)c2c1`, the figure is 72% (inactive); as for `COc1ccc(-c2ccc(CCC(=O)O)n2-c2ccccc2C(F)(F)F)cc1`, 116% (inactive).

`CCOCCCNC(=O)CN1C(=O)COc2ccc(S(=O)(=O)N3CCCC3)cc21`: the survival is 87% (inactive). For the molecule `CCOc1ccc(NC(=O)Nc2ccc3snnc3c2)cc1`, the survival was 110% (inactive). Consider `Cc1nnc(SCc2cc(=O)c3ccccc3[nH]2)s1`, for which the survival is 125% (inactive). To `CCc1nn(Cc2cccc(F)c2)c(=O)c2cc3cc(C)ccc3n12` belongs 40% (active).

For `Cc1ccccc1C(=O)OCc1cc(=O)n2nc(C(C)C)sc2n1`, the survival is 81% (inactive).
